From PubChem BioAssay
The source made the active and inactive calls. Unless noted, the rule behind the calls is not given here.

Columns and labels:
[1] = liver-stage malaria parasite load reduction – cell-based, known kinase inhibitor set, luminescence, hepatoma host viability (AID 624392); details: Plasmodium liver stage in hepatoma cells, luciferase luminescence, concentration not given here; liver cell % of control: measured here: host liver cell viability; parasite % of control: stronger effect = lower value;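 note: infected cells incubated roughly two days before readout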
[2] = altered dexamethasone sensitivity, NF-kB reporter, cell-based, luciferase, IL-1B stimulus (AID 624486); details: IL-1B + dexamethasone, luminescence; percent of negative control (+Dex): actives lie on both sides, concentration not given here; z-score: measured here: IL-1B alone, no Dex;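 for percent of negative control (+Dex): 100% = mean signal of vehicle control wells on the plate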
[3] = C. elegans survival during P. aeruginosa infection – whole organism (AID 651566);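 note: tested at 14 µM; sign flipped so higher z means a lower ratio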; details: C. elegans killed by P. aeruginosa, survival ratio
[4] = pro-inflammatory signaling induction in mouse macrophages – cell-based, murine, luminescence (AID 652131); details: murine macrophage pro-inflammatory reporter, stronger effect = higher value
[5] = molecular target: Cellular tumor antigen p53 (Homo sapiens) (UniProt P04637); experiment: GFP-p53 level modulators in HPV16+ cells – imaging, known kinase inhibitor set, EGFP/DsRed ratio (AID 1053116); details: GFP-p53 stability, stronger effect = higher value; EGFP object count: measured here: GFP-p53 positive objects count;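 note: cells exposed to compounds for 24 h at 37 °C before reading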
[6] = inducers of IRF3 signaling, differentiated THP-1 – cell-based, PMA-stimulated THP-1, luminescence (AID 1053176); details: PMA-differentiated THP-1, IRF3 reporter luminescence; stronger effect = higher value
[7] = MELAS cybrid and Rieske KO viability enhancers – cell-based, MELAS cybrids, Rieske KO mouse fibroblasts, CellTiter-Glo, primary screen (AID 1508586;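 active = mean z-score across replicates of 1.96 or higher in either the MELAS or the Rieske mutant cell line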;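 note: z relative to plate mean and SD of compound and empty wells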); details: low glucose
[8] = MELAS cybrid survival, CellTiter-Glo 48 h, stronger effect = higher value
[9] = Rieske KO mouse fibroblast survival, CellTiter-Glo 72 h

Sequence of Cellular tumor antigen p53 (Homo sapiens) (P04637 whole entry, looked up): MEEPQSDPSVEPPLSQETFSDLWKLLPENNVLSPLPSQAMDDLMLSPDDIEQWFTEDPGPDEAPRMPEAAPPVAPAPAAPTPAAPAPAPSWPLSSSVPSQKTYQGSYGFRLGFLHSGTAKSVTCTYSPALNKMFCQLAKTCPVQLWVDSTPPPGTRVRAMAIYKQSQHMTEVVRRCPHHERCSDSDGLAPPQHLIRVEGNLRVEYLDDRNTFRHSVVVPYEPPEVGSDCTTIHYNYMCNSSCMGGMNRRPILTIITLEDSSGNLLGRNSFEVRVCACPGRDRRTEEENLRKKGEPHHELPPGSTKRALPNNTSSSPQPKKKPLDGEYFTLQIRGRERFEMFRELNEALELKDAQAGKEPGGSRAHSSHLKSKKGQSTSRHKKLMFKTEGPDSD

Structure (SMILES) | liver cell % of control [1] [%] | parasite % of control [1] | percent of negative control (+Dex) [2] | z-score [2] | z-score [3] | z-score [4] | EGFP object count [5] | EGFP/DsRed ratio [5] | fraction signal [6] | z-score [7, 8] | z-score [7, 9]
COC(=O)c1cncc(/C=C/c2c(C)cc(O)cc2C)c1 | 108 | 131% (inactive) | 108% (inactive) | 1.96 | 0.295 (inactive) | -0.608 (inactive) | 4.5 | 0.286 (inactive) | -0.0065 (inactive) | 0.159 (inactive) | 0.14
NCc1ccc(-c2nc(-c3ccc(Cl)c(O)c3)c(-c3ccncc3)[nH]2)cc1 | 94.8 | 77.4% (inactive) | 91.5% (inactive) | -0.18 | 1.2 (inactive) | -0.414 (inactive) | 2 | 0.0758 (inactive) | 0.0015 (inactive) | 0.156 (inactive) | -0.269
CN1CCN(Cc2ccc(-c3cc4ncnc(Nc5ccc(OCc6cccc(F)c6)c(Cl)c5)c4s3)o2)CC1 | 69.8 | 97% (inactive) | 86.5% (inactive) | -0.395 | 0.455 (inactive) | -0.527 (inactive) | 11.5 | 0.213 (inactive) | 0.006 (inactive) | 0.235 (inactive) | -0.538
NS(=O)(=O)c1ccc(N=Nc2c(O)[nH]c3cccc(CCc4ccncc4)c23)cc1 | 87.4 | 102% (inactive) | 92.5% (inactive) | -0.56 | -0.35 (inactive) | 4.97 (inactive) | 4 | 0.0896 (inactive) | -0.003 (inactive) | -0.234 (inactive) | -0.178
CCCN1CCC(Oc2cc(Nc3nc(Nc4cccc(F)c4C(N)=O)c4cc[nH]c4n3)c(OC)cc2Cl)CC1 | 60.5 | 168% (inactive) | 77.5% (inactive) | -0.445 | 0.48 (inactive) | -0.663 (inactive) | 67.5 | 0.575 (active) | 0.0095 (inactive) | 0.312 (inactive) | 0.375
C[C@@H](Oc1cc(-n2cnc3ccc(OC[C@@H](O)CO)cc32)sc1C(N)=O)c1ccccc1Cl | 94.6 | 81.9% (inactive) | 90% (inactive) | -0.93 | 0.155 (inactive) | -1.41 (inactive) | 5 | 0.0656 (inactive) | -0.0045 (inactive) | -0.759 (inactive) | 0.965
CS(=O)(=O)CCNCc1nc(-c2ccc3ncnc(Nc4ccc(OCc5cccc(C(F)(F)F)c5)cc4)c3c2)cs1 | 96.4 | 93.1% (inactive) | 91.5% (inactive) | -0.43 | -0.1 (inactive) | 0.202 (inactive) | 4.5 | 0.116 (inactive) | -0.002 (inactive) | 0.123 (inactive) | -0.291
O=C(NCC1CC1)c1ccc(-c2cccc(C(=O)NC3CC3)c2)cc1 | 164 | 130% (inactive) | 91.5% (inactive) | 1.28 | -0.465 (inactive) | 1.36 (inactive) | 4.5 | 0.0862 (inactive) | 0 (inactive) | -0.117 (inactive) | -0.418
COc1ccc(Nc2ncc(-c3ccccc3)o2)cc1OC | 152 | 101% (inactive) | 154% (inactive) | 4.41 | -0.885 (inactive) | 4.21 (inactive) | 3 | 0.0153 (inactive) | -0.0085 (inactive) | 1.52 (inactive) | 0.00272
NS(=O)(=O)c1ccc(-c2ccc3c(NC(=O)C4CC4)n[nH]c3c2)cc1 | 109 | 143% (inactive) | 98.5% (inactive) | 0.755 | -0.155 (inactive) | 0.098 (inactive) | 4.5 | 0.0343 (inactive) | -0.0105 (inactive) | -0.641 (inactive) | -0.353
COc1ccc2ncnc(Nc3ccc(OCc4ccccc4)cc3)c2c1 | 120 | 92.8% (inactive) | 88% (inactive) | -0.885 | 0.35 (inactive) | 1.39 (inactive) | 4 | 0.134 (inactive) | -0.023 (inactive) | -0.876 (inactive) | -0.262
COc1cc(C)c(N(C)C(=O)CN(C)C)cc1Nc1nc(Nc2cccc(F)c2C(N)=O)c2cc[nH]c2n1 | 71.5 | 391% (inactive) | 110% (inactive) | 0.76 | 0.1 (inactive) | 0.717 (inactive) | 5 | 0.2 (inactive) | -0.0115 (inactive) | 3.65 (active) | 1.35
CCn1c(-c2nonc2N)nc2ccc(F)cc21 | 98 | 113% (inactive) | 82.5% (inactive) | -0.655 | -0.725 (inactive) | -0.544 (inactive) | 4 | 0.0296 (inactive) | 0.0105 (inactive) | -0.0553 (inactive) | 0.0939
Nc1nc(-c2ccccn2)c(-c2ccc3ncccc3n2)s1 | 94.7 | 101% (inactive) | 81.5% (inactive) | -0.74 | 0.265 (inactive) | 4.39 (inactive) | 4 | 0.114 (inactive) | -0.01 (inactive) | -0.0333 (inactive) | -0.22
CN(c1ccc(NC(=O)NCCN2CCOCC2)cc1)c1ccnc(Nc2ccc(CS(C)(=O)=O)cc2)n1 | 99.9 | 114% (inactive) | 94% (inactive) | -0.155 | 0.89 (inactive) | 2.96 (inactive) | 3 | 0.184 (inactive) | -0.0035 (inactive) | -0.011 (inactive) | -0.139
O=S1CCN(Cc2ccc(-c3ccc4ncnc(Nc5ccc(OCc6ccccc6)c(F)c5)c4c3)o2)CC1 | 81.6 | 112% (inactive) | 77.5% (inactive) | -1.04 | -0.505 (inactive) | 0.693 (inactive) | 2.5 | 0.0418 (inactive) | 0.012 (inactive) | -0.335 (inactive) | -0.276
CN(c1ccc(NC(=O)Nc2c(Cl)cccc2Cl)cc1)c1ccnc(Nc2cccc(CS(C)(=O)=O)c2)n1 | 108 | 130% (inactive) | 134% (inactive) | 3.88 | 0.545 (inactive) | 5.36 (inactive) | 4 | 0.171 (inactive) | 0.005 (inactive) | -0.649 (inactive) | -0.476
Cc1ccc2[nH]c(O)c(N=Nc3ccc(S(N)(=O)=O)cc3)c2c1 | 164 | 128% (inactive) | 102% (inactive) | 0.885 | -0.295 (inactive) | -0.079 (inactive) | 5 | 0.439 (inactive) | -0.0055 (inactive) | -0.101 (inactive) | -0.00523
Cc1ccc(Nc2ccnc(Nc3cccc(C(N)=O)c3)n2)cc1O | 103 | 259% (inactive) | 106% (inactive) | 1.52 | -0.32 (inactive) | -1.32 (inactive) | 3 | 0.0254 (inactive) | -0.008 (inactive) | -0.195 (inactive) | 0.472
Fc1ccc(-c2nn3ncccc3c2-c2ccnc(Nc3ccc4c(c3)OCCO4)n2)cc1 | 90.5 | 13.9% (inactive) | 100% (inactive) | -1.27 | -0.41 (inactive) | -0.769 (inactive) | 3 | 0.08 (inactive) | -0.003 (inactive) | -0.754 (inactive) | -0.424
CCOc1nccc2c1nc(-c1nonc1N)n2CC | 107 | 176% (inactive) | 86% (inactive) | -0.885 | 0.225 (inactive) | 0.153 (inactive) | 4.5 | 0.429 (inactive) | 0 (inactive) | -0.642 (inactive) | -0.113
NS(=O)(=O)c1ccc(N=Nc2c(O)[nH]c3ccc(C(=O)NCc4ccncc4)cc23)cc1 | 77.7 | 86.4% (inactive) | 95% (inactive) | -0.595 | -0.105 (inactive) | 0.051 (inactive) | 8 | 0.126 (inactive) | -0.001 (inactive) | -0.207 (inactive) | -0.126
NC(=O)c1ccc(Oc2nccc(-c3c(-c4ccc(F)cc4)ncn3C3CCNCC3)n2)cc1 | 89.2 | 144% (inactive) | 96% (inactive) | 0.125 | 0.14 (inactive) | 0.154 (inactive) | 8.5 | 0.173 (inactive) | -0.008 (inactive) | 0.243 (inactive) | -0.477
CCn1c(-c2nonc2N)nc2cncc(C(=O)NCCNC)c21 | 80.5 | 190% (inactive) | 89% (inactive) | -0.865 | 0.43 (inactive) | -0.531 (inactive) | 7 | 0.122 (inactive) | -0.011 (inactive) | 3 (active) | 0.0886
COc1cccc(-n2ncc3c(N/N=C/c4ccc(F)cc4)ncnc32)c1 | 104 | 96.2% (inactive) | 93.5% (inactive) | 0.76 | -1.12 (inactive) | -0.343 (inactive) | 9 | 0.197 (inactive) | -0.0025 (inactive) | 1.48 (inactive) | -0.0554
COc1cc2ncn(-c3cc(OCc4ccccc4C(F)(F)F)c(C(=O)N(C)C)s3)c2cc1OC | 104 | 116% (inactive) | 89.5% (inactive) | -0.475 | 0.535 (inactive) | 0 (inactive) | 8.5 | 0.396 (inactive) | -0.002 (inactive) | 0.0168 (inactive) | -0.0859
COc1ccc(-c2nn3ncccc3c2-c2ccnc(Nc3cccc(C(F)(F)F)c3)n2)cc1 | 92.5 | 122% (inactive) | 90.5% (inactive) | 0.64 | 0.3 (inactive) | 0.045 (inactive) | 4.5 | 0.0918 (inactive) | 0.002 (inactive) | 1.24 (inactive) | -0.239
COC(=O)Nc1nc2ccc(Oc3ccc(NC(=O)Nc4cccc(Br)c4)cc3)cc2[nH]1 | 77.3 | 247% (inactive) | 104% (inactive) | 0.65 | -0.435 (inactive) | 0.412 (inactive) | 6.5 | 0.0884 (inactive) | -0.001 (inactive) | 0.278 (inactive) | -0.0385
